From ChEMBL document CHEMBL3988442, “University of Dundee, Small-Polar-MMV Screening Library” (2021)
In all, about 48,000 compounds went through this assay and about 13,000 (27%) showed an effect of 50% or more. Some of the results follow.

These compounds were tested on Wolbachia pipientis (assay: Anti-Wolbachia Cell-Based Screen). Settings: 5 µM.
Format: functional
Design: scale not given: in the data most compounds retested in dose-response had high values

Going from `CCN(CC)CC1CN(Cc2ccco2)Cc2nccn2C1` (stereo not given) to `c1coc(CN2Cc3nccn3CC(Cn3cncn3)C2)c1` (stereo not given), the “Percent Effect” value falls from 84.77% to 1.02%.

First: c1cncc(OCC2CN(Cc3ccco3)Cc3nccn3C2)c1 (stereo not given)
Second: c1cncc(COCC2CN(Cc3ccco3)Cc3nccn3C2)c1 (stereo not given)
The “Percent Effect” value of the first is lower: -2.745% for the first, 6.885% for the second.

Compared with `CCOCC1CN(Cc2ccco2)Cc2nccn2C1.O=C(O)C(F)(F)F` (stereo not given), `CCOCc1nc2c(c(N3CC=CC3)n1)CCN(Cc1ccco1)CC2` is lower in “Percent Effect” value: 99.94% for the first, -6.095% for the second.

Going from `CC(C)C(C(=O)NCC1CC1)n1cnc2cc(F)c(F)cc21` (stereo not given) to `COc1ccc(CC(=O)N2CCCC(n3cc(C)cn3)C2)cc1F` (stereo not given), the “Percent Effect” value rises from -9.964% to -2.795%.

Compared with `O=C(CCc1nc(Cl)n[nH]1)NC1CCCN(CC2CCCCC2)C1` (stereo not given), `O=C(c1cnccn1)N1C[C@@H]2OCC(=O)N(CC3CCCCC3)[C@@H]2C1` is higher in “Percent Effect” value: -7.697% for the first, -4.007% for the second.

First: CCc1ncc(C(=O)N(C)Cc2cc(-c3ccncc3)no2)cn1
Second: Cc1nc(C)n(C2CCCN(C(=O)CCc3ccncc3)C2)n1 (stereo not given)
The “Percent Effect” value of the first is lower: -12.94% for the first, 4.522% for the second.

First: c1cncc(OCCNC2Cc3ccccc3C2)c1
Second: c1cncc(OCCCNC2COc3ccccc3C2)c1 (stereo not given)
The “Percent Effect” value of the first is lower: 2.244% for the first, 107.3% for the second.

First: COc1cccc2c1OCC(NCc1cnn(-c3ccccc3)c1)C2 (stereo not given)
Second: COc1cccc2c1OCC(NCCc1cnn(-c3ccccc3)c1)C2 (stereo not given)
The “Percent Effect” value of the first is lower: -6.454% for the first, -5.519% for the second.

Going from `COc1cccc2c1OCC(NCCCOc1cccnc1)C2` (stereo not given) to `c1ccc(OCCNC2CCN(c3ncccn3)CC2)cc1`, the “Percent Effect” value falls from 86.98% to -7.109%.

First: OC(CN(Cc1ccccc1)Cc1cscn1)c1cccs1 (stereo not given)
Second: CSC(C)Cc1c(-c2ccccc2)ncn1CCCNc1cccnc1 (stereo not given)
The “Percent Effect” value of the first is lower: -27.1% for the first, -5.851% for the second.

Going from `CNC(=O)C1(c2cnccn2)CCCN1C(=O)c1ccn(C)n1` (stereo not given) to `CNC(=O)C1(c2cnccn2)CCCN1C(=O)c1cccc(C)n1` (stereo not given), the “Percent Effect” value rises from -6.037% to 90.25%.

First: O=C(c1cccc(F)c1)N1C[C@@H](CN2CCCCC2)[C@@H](CO)C1
Second: CC1(C(=O)NCCN2CCCCC2)CCCN1C(=O)c1ccccc1 (stereo not given)
The “Percent Effect” value of the first is higher: 0.9976% for the first, 0.8057% for the second.

Going from `CNC(=O)c1nc2c(s1)CCN(C(=O)c1ccc(OC)cc1)CC2` to `CNC(=O)C1(c2cnccn2)CCCN1C(=O)c1ccc(OC)cc1` (stereo not given), the “Percent Effect” value rises from -5.332% to 106.6%.

Going from `CNC(=O)C1(c2cnccn2)CCCN1C(=O)c1ccccn1` (stereo not given) to `CNC(=O)C1(c2cnccn2)CCCN1C(=O)c1ccccc1` (stereo not given), the “Percent Effect” value rises from 81.35% to 95.42%.

Compared with `CNC(=O)C1(c2cnccn2)CCCN1C(=O)c1cccc(F)c1` (stereo not given), `CNC(=O)C1(c2cnccn2)CCCN1C(=O)c1ccc(F)cc1` (stereo not given) is lower in “Percent Effect” value: 96.69% for the first, 95.13% for the second.

Compared with `Cc1ccc(OC2(C(=O)O)CCN(C(=O)c3ccc(F)cc3)CC2)cn1`, `Cc1ccc(OC2(C(=O)O)CCN(C(=O)c3cccc(F)c3)CC2)cn1` is higher in “Percent Effect” value: -2.115% for the first, 1.243% for the second.

Compared with `COc1ccncc1NC(=O)C1(c2ccc(F)cc2)CCC1`, `COc1ccc(C2(c3nc(-c4cccnc4)no3)CCOCC2)cc1` is lower in “Percent Effect” value: -2.782% for the first, -4.756% for the second.

Compared with `COc1ccc(CN2CCOC3(CCCN(c4cnccn4)C3)C2)cc1.O=C(O)C(F)(F)F.O=C(O)C(F)(F)F` (stereo not given), `Cc1cccc(C(=O)N2C[C@@H]3[C@H](CC(=O)Nc4cccnc4)[C@@H]3C2)n1.O=C(O)C(F)(F)F.O=C(O)C(F)(F)F` is higher in “Percent Effect” value: -2.164% for the first, -1.772% for the second.

Compared with `O=C(CCNS(=O)(=O)c1cccnc1)N1CCCCC1`, `O=C(CCNc1ncccn1)N1CCCC(n2ccnc2)C1` (stereo not given) is lower in “Percent Effect” value: -5.593% for the first, -7.544% for the second.

Compared with `Cc1ccc(C)c(NC(=O)c2n[nH]c(-n3cnnc3)n2)c1`, `Cc1cc(C)n(C2CCCN(C(=O)CCNc3ncccn3)C2)n1` (stereo not given) is higher in “Percent Effect” value: 8.614% for the first, 114.6% for the second.

Going from `Cn1c(Nc2ccc(F)cc2)c(C#N)c(=O)n(C)c1=O` to `CC1=CC(C)(C)N(CN2C(=O)c3ccccc3C2=O)c2ccccc21`, the “Percent Effect” value falls from 7.851% to -12.76%.

First: O=C(c1cnn(-c2ccccc2)c1)N1CCN(c2cnccn2)CC1
Second: Cc1cnn(C2CCCN(C(=O)CCCOc3ccccc3F)C2)c1 (stereo not given)
The “Percent Effect” value of the first is lower: -7.881% for the first, 143.9% for the second.

First: Cc1cccc(C(=O)N2CCn3c(CN4CCN(C)CC4)cnc3C2)n1
Second: CCc1ncc2c(n1)CN(Cc1cn3ccsc3n1)CC2
The “Percent Effect” value of the first is lower: -13.05% for the first, 20.43% for the second.

Compared with `CNC(=O)C(c1cccc(Cl)c1)C(C)C` (stereo not given), `COc1ccccc1CC(=O)N1CCCC(n2nc(C)cc2C)C1` (stereo not given) is higher in “Percent Effect” value: -9.115% for the first, 7.114% for the second.

Going from `Cc1cnn(C2CCCN(C(=O)CCCNc3ncccn3)C2)c1` (stereo not given) to `Cc1cc(C)n(C2CCCN(C(=O)CCCNc3ncccn3)C2)n1` (stereo not given), the “Percent Effect” value rises from 0.4653% to 16.33%.

Going from `Cc1nc(C)n(C2CCCN(C(=O)c3cccnc3NC(C)C)C2)n1` (stereo not given) to `Cc1nc(C)n(C2CCCN(C(=O)CCCc3ccccn3)C2)n1` (stereo not given), the “Percent Effect” value rises from -8.043% to 81.77%.

Compared with `Cc1cnn(C2CCCN(C(=O)CCCc3ccccn3)C2)c1` (stereo not given), `Cc1cc(C)n(C2CCCN(C(=O)CCCc3ccccn3)C2)n1` (stereo not given) is lower in “Percent Effect” value: 102.3% for the first, 93.32% for the second.

Going from `Cc1cnn(C2CCCN(C(=O)CCCOc3cccc(F)c3)C2)c1` (stereo not given) to `Cc1cnn(C2CCCN(C(=O)CCCn3ccnc3C)C2)c1` (stereo not given), the “Percent Effect” value rises from 4.981% to 111.3%.

First: CCn1c(C)nnc1SCCNc1nc(C)nc2ncccc12
Second: Cc1cc(C)n(CC2CCCN2C(=O)CCCc2ccccn2)n1 (stereo not given)
The “Percent Effect” value of the first is lower: -6.645% for the first, -3.027% for the second.

Compared with `CCOc1ccc(NS(=O)(=O)c2cc(C)c(C(=O)O)s2)c(C)c1`, `Cc1nn(C)c(C)c1C(C)NC(=O)c1cc(CN2CCC(O)CC2)on1` (stereo not given) is lower in “Percent Effect” value: 5.769% for the first, -4.084% for the second.

Compared with `Cc1cnn(Cc2ccc(NC(=O)N[C@@H]3C=C[C@H](CO)C3)cc2)c1`, `CCc1nccn1C1CCCN(C(=O)Cc2n[nH]c3ccccc23)C1` (stereo not given) is higher in “Percent Effect” value: -14.53% for the first, -2.139% for the second.

Going from `CCc1nccn1C1CCCN(C(=O)CCc2nccs2)C1` (stereo not given) to `CCc1nccn1C1CCCN(C(=O)CCCc2ccccn2)C1` (stereo not given), the “Percent Effect” value rises from 3.707% to 115.4%.

With `Cn1cnnc1C1CCCN(c2nc3ccccc3o2)C1` (stereo not given) the “Percent Effect” value was -0.3699%.
